Reference: the supplement of paper PMC11732987, “Enantioselective OTUD7B fragment discovery through chemoproteomics screening and high-throughput optimisation” (Communications Chemistry, 2025)

How the values were obtained:
Experiment in all cases: log2 ratio of Biotin-Ahx-Ub-VS probe labelling (fragment/DMSO); higher = less target engagement (more negative = stronger competition), active = hit call of the paper (q ≤ 0.05, log2 ratio ≤ -1)
Details in all cases: compound concentration: 200 uM; treatment time: 3 h
USP34 = USP34 (UniProt Q70CQ2)
USP34, sequence (Q70CQ2 whole entry, the tested form may be a part): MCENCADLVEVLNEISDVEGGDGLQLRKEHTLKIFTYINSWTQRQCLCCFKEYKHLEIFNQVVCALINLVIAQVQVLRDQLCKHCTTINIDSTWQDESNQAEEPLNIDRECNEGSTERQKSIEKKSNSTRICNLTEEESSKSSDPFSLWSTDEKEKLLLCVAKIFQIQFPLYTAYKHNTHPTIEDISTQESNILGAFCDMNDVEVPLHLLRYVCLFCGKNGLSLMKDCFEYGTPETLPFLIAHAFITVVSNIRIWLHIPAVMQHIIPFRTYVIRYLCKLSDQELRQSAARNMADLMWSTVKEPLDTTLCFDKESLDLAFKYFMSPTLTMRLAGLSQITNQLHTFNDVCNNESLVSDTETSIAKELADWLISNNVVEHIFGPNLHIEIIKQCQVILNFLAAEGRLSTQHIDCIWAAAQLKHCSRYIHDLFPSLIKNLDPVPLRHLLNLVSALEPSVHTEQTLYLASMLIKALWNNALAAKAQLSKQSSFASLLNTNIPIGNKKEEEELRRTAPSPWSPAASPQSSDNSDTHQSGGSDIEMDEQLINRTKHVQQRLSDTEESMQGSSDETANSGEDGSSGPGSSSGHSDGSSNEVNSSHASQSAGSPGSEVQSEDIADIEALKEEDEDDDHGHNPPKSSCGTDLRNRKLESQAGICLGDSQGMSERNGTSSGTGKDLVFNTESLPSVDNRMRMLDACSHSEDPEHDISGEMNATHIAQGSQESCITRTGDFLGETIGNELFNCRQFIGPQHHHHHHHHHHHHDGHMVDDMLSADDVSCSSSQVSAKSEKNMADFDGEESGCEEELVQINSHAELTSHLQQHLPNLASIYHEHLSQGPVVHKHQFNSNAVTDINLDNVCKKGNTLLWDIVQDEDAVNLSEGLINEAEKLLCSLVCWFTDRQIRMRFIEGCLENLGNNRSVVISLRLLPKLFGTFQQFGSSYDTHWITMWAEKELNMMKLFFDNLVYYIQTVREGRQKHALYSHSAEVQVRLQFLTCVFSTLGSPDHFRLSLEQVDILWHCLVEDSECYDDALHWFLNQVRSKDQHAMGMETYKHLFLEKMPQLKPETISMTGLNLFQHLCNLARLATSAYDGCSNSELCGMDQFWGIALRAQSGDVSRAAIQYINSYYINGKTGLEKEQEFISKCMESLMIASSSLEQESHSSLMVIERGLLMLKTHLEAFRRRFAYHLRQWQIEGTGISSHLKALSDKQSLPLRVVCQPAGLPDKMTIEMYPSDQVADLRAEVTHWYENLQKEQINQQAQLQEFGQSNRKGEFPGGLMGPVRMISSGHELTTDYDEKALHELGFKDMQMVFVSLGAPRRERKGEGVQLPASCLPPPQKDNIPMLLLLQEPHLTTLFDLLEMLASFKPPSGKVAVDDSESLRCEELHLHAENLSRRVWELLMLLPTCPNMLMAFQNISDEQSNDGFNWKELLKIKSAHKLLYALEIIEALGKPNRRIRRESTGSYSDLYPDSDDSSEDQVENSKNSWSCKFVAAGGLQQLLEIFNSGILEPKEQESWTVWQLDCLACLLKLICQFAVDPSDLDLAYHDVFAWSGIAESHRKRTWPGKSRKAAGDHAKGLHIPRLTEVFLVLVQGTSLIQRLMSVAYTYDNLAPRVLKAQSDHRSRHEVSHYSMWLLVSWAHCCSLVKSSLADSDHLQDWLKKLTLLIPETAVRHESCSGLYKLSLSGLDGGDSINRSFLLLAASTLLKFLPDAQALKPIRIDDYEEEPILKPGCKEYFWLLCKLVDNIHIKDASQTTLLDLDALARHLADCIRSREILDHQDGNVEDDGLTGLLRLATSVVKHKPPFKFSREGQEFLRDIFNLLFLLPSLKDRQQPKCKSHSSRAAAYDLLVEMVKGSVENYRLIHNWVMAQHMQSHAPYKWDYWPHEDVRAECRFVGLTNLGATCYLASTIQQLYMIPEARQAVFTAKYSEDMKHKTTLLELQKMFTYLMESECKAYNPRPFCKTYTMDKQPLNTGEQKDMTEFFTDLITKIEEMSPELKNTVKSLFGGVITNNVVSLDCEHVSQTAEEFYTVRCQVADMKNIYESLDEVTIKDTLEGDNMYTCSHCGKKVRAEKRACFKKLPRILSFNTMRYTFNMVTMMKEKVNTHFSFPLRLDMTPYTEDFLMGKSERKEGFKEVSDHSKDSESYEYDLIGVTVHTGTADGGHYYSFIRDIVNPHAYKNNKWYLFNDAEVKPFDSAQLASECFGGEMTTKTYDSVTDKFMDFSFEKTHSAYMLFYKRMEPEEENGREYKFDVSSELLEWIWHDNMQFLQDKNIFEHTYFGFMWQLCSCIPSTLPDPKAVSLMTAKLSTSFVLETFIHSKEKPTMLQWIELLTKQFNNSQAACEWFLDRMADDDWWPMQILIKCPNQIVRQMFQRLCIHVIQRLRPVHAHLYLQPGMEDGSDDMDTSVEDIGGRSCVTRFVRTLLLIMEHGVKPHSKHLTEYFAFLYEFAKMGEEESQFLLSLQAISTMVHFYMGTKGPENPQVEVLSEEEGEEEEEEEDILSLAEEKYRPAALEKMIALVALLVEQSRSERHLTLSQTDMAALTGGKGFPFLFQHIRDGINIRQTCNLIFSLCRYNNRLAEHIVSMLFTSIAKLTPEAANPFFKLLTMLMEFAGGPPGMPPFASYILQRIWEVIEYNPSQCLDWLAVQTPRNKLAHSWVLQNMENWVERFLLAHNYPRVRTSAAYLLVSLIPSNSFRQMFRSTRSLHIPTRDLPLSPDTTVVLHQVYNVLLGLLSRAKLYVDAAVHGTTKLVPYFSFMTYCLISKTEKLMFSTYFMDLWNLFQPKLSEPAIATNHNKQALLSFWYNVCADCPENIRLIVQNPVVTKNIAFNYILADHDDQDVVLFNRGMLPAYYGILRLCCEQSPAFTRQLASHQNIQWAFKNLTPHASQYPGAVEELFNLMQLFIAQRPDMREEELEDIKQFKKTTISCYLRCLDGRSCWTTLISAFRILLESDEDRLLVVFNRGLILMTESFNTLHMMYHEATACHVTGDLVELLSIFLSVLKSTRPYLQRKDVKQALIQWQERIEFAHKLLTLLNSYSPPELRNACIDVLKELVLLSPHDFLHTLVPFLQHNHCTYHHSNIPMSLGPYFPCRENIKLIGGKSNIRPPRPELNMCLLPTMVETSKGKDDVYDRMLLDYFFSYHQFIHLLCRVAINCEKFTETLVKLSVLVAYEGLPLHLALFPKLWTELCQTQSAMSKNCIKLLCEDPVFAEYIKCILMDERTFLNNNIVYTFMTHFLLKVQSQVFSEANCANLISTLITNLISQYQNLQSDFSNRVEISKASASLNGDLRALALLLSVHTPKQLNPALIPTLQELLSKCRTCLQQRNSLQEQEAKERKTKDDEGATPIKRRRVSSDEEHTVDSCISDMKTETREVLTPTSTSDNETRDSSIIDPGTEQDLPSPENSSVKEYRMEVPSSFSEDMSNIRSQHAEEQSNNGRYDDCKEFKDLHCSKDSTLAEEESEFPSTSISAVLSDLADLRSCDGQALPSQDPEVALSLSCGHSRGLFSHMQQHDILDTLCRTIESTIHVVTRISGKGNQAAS
Method in brief: (§1)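 Labelling with Biotin-Ahx-Ub-VS (0.5 µM final, 1 h) followed a 3 h triplicate treatment of HEK293T lysate (495 µg per sample, Tris/CHAPS/IGEPAL buffer with protease inhibitors) with fragment at 200 µM or vehicle. Labelled DUBs were NeutrAvidin-enriched, digested with LysC and trypsin, and run by diaPASEF LC-MS/MS. The values, average log2 fragment/vehicle ratios by unpaired t-test, come from global-median-normalised Spectronaut label-free quantities. Proteins with ≥2 unique peptides were used.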

USP36 = molecular target: T1, USP36 (UniProt Q9P275)
T1 sequence (whole entry): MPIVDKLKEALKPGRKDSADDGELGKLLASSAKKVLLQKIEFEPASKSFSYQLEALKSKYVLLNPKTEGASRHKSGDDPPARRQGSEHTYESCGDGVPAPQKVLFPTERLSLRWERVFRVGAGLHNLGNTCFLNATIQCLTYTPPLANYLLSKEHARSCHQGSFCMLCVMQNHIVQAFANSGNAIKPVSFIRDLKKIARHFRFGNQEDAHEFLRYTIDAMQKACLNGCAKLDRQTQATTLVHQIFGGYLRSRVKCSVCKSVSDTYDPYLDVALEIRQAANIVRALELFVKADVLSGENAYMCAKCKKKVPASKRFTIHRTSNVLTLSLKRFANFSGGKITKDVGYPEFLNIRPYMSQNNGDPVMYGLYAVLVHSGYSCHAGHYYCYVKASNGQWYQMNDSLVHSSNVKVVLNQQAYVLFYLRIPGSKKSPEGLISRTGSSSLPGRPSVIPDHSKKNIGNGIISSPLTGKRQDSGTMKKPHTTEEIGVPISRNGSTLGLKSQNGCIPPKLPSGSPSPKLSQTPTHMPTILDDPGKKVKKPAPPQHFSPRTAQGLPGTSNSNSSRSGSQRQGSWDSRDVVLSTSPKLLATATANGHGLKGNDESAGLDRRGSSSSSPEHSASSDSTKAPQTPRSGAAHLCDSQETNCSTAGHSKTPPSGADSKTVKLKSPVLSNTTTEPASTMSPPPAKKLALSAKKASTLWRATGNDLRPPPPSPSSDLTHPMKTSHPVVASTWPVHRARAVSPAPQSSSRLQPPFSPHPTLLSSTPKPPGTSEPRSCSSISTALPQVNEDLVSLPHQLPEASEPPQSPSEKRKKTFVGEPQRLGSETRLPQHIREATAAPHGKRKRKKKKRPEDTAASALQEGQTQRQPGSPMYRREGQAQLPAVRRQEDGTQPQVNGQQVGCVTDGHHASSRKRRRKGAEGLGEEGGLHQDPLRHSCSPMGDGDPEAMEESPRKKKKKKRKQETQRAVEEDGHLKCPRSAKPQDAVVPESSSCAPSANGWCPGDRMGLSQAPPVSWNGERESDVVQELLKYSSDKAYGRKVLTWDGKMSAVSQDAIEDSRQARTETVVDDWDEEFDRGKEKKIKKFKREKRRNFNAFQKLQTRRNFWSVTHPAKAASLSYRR
Method in brief: as §1

USP38 = molecular target: T2, USP38 (UniProt Q8NB14)
T2 sequence (whole entry): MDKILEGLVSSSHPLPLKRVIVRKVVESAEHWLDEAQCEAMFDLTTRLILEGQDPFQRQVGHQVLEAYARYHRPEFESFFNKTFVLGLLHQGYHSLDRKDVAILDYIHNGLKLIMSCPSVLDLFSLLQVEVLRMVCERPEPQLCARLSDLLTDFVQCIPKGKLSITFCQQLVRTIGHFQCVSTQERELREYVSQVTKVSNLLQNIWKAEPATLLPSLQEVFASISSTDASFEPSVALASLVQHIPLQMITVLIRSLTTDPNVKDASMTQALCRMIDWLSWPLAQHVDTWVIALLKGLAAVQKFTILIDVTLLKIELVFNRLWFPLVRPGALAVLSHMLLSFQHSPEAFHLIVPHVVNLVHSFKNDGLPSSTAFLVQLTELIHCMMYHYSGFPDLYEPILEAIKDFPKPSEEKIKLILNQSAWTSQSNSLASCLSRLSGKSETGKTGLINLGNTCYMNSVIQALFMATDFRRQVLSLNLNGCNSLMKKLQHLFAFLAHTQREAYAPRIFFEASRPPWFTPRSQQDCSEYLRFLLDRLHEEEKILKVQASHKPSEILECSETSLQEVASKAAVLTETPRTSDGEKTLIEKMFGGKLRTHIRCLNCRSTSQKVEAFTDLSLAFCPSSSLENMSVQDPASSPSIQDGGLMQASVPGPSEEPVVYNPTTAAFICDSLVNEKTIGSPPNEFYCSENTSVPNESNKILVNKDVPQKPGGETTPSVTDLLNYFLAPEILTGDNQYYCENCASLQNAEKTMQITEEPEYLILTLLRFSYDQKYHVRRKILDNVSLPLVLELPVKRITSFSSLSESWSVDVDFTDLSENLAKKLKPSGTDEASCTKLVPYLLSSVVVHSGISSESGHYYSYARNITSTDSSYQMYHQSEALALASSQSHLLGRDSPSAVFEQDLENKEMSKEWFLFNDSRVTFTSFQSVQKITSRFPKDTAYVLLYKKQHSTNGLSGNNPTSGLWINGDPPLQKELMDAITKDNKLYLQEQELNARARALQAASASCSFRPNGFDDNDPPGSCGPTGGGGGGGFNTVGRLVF
Method in brief: as §1

USP39 = molecular target: T3, USP39 (UniProt Q53GS9)
T3 sequence (whole entry): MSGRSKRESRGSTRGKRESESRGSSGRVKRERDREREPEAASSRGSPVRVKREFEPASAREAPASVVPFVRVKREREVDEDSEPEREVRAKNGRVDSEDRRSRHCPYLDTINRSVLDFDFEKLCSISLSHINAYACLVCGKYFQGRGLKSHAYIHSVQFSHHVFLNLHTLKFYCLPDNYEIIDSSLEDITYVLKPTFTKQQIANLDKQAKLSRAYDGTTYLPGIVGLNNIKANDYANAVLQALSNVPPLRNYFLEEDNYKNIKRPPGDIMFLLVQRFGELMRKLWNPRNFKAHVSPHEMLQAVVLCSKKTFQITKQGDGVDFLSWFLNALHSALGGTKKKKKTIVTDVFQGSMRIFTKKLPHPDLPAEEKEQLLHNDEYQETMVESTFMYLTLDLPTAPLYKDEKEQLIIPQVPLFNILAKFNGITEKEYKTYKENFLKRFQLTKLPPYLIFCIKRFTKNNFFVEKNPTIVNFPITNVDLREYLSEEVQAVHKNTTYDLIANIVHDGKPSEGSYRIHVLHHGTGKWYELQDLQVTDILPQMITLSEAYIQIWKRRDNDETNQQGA
Method in brief: as §1

USP4 = molecular target: T4, USP4 (UniProt Q13107)
T4 sequence (whole entry): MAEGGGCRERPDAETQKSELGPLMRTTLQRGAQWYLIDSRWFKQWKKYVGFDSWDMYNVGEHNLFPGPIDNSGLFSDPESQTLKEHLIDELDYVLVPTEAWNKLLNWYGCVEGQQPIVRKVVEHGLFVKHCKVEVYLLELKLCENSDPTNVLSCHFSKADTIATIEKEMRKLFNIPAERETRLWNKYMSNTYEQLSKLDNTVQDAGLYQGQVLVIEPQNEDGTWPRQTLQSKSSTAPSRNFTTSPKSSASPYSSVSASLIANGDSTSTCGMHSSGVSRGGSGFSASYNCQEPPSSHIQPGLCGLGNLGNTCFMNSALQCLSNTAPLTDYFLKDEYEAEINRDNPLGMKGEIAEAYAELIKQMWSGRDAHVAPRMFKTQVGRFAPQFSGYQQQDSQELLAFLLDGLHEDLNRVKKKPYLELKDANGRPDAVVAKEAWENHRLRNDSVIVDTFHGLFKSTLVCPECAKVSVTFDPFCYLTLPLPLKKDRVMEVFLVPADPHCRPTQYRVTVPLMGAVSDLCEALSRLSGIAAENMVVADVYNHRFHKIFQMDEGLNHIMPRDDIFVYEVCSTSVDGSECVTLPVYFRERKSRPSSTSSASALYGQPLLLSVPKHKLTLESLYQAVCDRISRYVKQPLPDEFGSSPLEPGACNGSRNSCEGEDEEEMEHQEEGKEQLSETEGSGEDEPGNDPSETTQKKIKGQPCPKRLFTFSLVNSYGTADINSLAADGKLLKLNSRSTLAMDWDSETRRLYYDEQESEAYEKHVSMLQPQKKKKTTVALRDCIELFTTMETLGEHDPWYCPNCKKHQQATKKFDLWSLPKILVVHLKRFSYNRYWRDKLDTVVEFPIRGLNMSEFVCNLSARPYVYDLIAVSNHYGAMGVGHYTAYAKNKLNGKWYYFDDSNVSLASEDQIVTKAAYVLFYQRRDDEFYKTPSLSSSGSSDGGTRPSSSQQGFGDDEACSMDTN
Method in brief: as §1

Measured: log2 ratio of Biotin-Ahx-Ub-VS probe labelling

COc1cc(Cl)c(C)cc1NC(=O)CCl
inactive: USP34 -0.327 | USP36 -0.122 | USP38 -0.241 | USP39 -0.366 | USP4 -0.423
